Jurkat autofluor: compound autofluorescence on Jurkat cells, primary screen, artefact control for VLA-4 allosteric ligand project, cell-based, flow cytometry | hits give high values; 1 = vehicle-only cell background | fluorescence ratio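 (tested at 10 µM compound in the well)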 | hit rate 0.61% among 24,000 | AID 576, 2007;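 active means fluorescence ratio above 2.44, which is 1 plus 3 SD of all ratios; inconclusive means signal too bright to measure linearly, ratio around 10 or more; inactive means fluorescence ratio below 2.44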;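 further: green fluorescence of cells measured with 488 nm excitation and 530 nm emission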
VLA-4 antagonist: inhibitors of LDV-FITC binding to Mn2+-activated VLA-4, primary screen, Jurkat cells | inhibition, % at 10 µM (by protocol) | hit rate 0.2% among 24,000 | LDV-FITC binding with Mn2+, flow cytometry; 100% = Mn2+-driven binding gain fully reversed | Integrin alpha-4 (Homo sapiens), P13612;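 active means inhibition above 50%; inconclusive means compound itself fluorescent, judged against control cell fluorescence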;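 further: 0% = Mn2+ stimulated cells lacking compound and 100% = ligand binding without Mn2+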
FPR ligand: human FPR ligands by binding competition, primary screen, cell-based, FPRL1 counter-screen, flow cytometry | fMet-Leu-Phe receptor (Homo sapiens), P21462 | AID 440, 2006 | inhibition, % (concentration not given with the values) | hit rate 0.74% among 24,000 | FPR-expressing cells, fluorescent ligand binding;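 further: 0% = buffer wells and 100% = receptor blocker peptide wells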
Target sequence (P21462 whole entry, looked up): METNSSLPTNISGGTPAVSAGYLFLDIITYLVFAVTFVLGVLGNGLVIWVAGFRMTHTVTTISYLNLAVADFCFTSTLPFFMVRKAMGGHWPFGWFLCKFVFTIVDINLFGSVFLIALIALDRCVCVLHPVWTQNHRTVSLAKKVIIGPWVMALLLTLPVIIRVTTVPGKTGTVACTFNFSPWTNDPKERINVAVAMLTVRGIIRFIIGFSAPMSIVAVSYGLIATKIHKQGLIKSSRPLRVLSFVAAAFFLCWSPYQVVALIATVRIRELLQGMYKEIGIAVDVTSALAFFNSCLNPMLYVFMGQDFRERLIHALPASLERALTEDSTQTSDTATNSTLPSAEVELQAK
FPRL1 ligand: human FPRL1 ligands by binding competition, primary screen, cell-based, FPR counter-screen, flow cytometry; AID 441, 2006; hit rate 0.3% among 24,000; inhibition, % (concentration not given with the values); FPRL1-expressing cells, fluorescent ligand binding inhibition;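 further: 0% = buffer alone and 100% = receptor blocker peptide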
Target sequence (P25090 whole entry, looked up): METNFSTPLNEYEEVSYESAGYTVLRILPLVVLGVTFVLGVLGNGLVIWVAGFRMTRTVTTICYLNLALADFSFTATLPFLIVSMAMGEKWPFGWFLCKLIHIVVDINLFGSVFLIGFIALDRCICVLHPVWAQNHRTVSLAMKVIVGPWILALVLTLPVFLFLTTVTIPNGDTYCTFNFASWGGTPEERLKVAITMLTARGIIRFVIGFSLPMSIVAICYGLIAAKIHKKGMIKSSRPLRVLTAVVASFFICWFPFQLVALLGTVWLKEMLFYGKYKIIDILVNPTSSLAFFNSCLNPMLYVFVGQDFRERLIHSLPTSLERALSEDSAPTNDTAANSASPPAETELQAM
VLA-4 allo ag: enhancers of LDV-FITC binding to VLA-4 integrin, primary screen, Jurkat cells, flow cytometry; Integrin alpha-4 (Homo sapiens), P13612; 24,000 tested, under 10 active; activation, % at 10 µM (by protocol);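 active means fluorescent ligand binding to cells raised by more than 40% of the manganese-induced maximum; inconclusive means compound's own fluorescence above 85% of the ligand control signal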;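 further: 0% = ligand binding without compound and 100% = manganese-stimulated maximal binding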
Active calls of the source: *. Most compounds without a hit are left out; they make up all but 1.4% or so of the library. Unless noted, no stated cut-off is given here; in the data, active means inhibition above about 30%; inconclusive means no clear call, values can overlap the other calls; inactive means below that.

Results for CCOC(=O)N1CCN(C(=O)c2cn(CC)c3cc(N4CCN(C)CC4)c(F)cc3c2=O)CC1 ?
Jurkat autofluor: 0.99; VLA-4 antagonist: -11.0; FPR ligand: 8.5; FPRL1 ligand: -0.2; VLA-4 allo ag: 1.0

What do the screens show for `O=C(c1ccco1)N1CCN(c2nc3ccccc3n3nnnc23)CC1`?
Jurkat autofluor: 9.45*; VLA-4 antagonist: inconclusive; FPR ligand: -9.4; FPRL1 ligand: -6.3; VLA-4 allo ag: inconclusive

Results for Cc1cc(C)n(-c2nc3ccccc3nc2Nc2ccc3c(c2)OCO3)n1 ?
Jurkat autofluor: 1.53; VLA-4 antagonist: inconclusive; FPR ligand: -8.6; FPRL1 ligand: -4.3; VLA-4 allo ag: inconclusive

Results for CCOC(=O)c1c(C)oc2c1c(C=NCc1ccccn1)c(O)c1ccccc12 ?
Jurkat autofluor: 2.86*; VLA-4 antagonist: inconclusive; FPR ligand: -3.5; FPRL1 ligand: -39.0; VLA-4 allo ag: inconclusive

What do the screens show for `CCOC(=O)Cn1nc(-c2ccc(Cl)cc2)cc1N`?
Jurkat autofluor: 1.14; VLA-4 antagonist: inconclusive; FPR ligand: -1.8; FPRL1 ligand: -5.9; VLA-4 allo ag: inconclusive

What do the screens show for `CC(=O)NC(CCS(C)(=O)=O)C(=O)Nc1ccc(F)cc1Cl` (centres undefined)?
Jurkat autofluor: 1.01; VLA-4 antagonist: -5.0; FPR ligand: 0.8; FPRL1 ligand: 6.7; VLA-4 allo ag: 6.0

How did COC(=O)Cn1c(=O)c2c(nc3n2CC(C)CN3c2ccc(C)c(C)c2)n(C)c1=O (centres undefined) do in these assays?
Jurkat autofluor: 1.03; VLA-4 antagonist: -12.0; FPR ligand: -6.6; FPRL1 ligand: -0.9; VLA-4 allo ag: 4.0

Results for CC1(C)S[C@@H]2[C@H](NC(=O)Cc3ccccc3)C(=O)N2[C@H]1C(=O)O ?
Jurkat autofluor: 1.02; VLA-4 antagonist: -13.5; FPR ligand: 48.4*; FPRL1 ligand: 7.8; VLA-4 allo ag: 1.0

Results for CC1(C(=O)NC2CCCC2)CCC(=O)N1Cc1ccccc1 (centres undefined) ?
Jurkat autofluor: 1.17; VLA-4 antagonist: 9.0; FPR ligand: -3.6; FPRL1 ligand: 1.6; VLA-4 allo ag: 4.0

Results for COc1cc2c(cc1OC)C(C(=O)NCc1cccnc1)C(c1cccnc1)N(C)C2=O (centres undefined) ?
Jurkat autofluor: 1.06; VLA-4 antagonist: 8.0; FPR ligand: -2.8; FPRL1 ligand: 8.3; VLA-4 allo ag: -5.0

What do the screens show for `c1ccc2c(c1)CCN(c1nc3ccccc3n3cnnc13)C2`?
Jurkat autofluor: 1.19; VLA-4 antagonist: inconclusive; FPR ligand: -1.0; FPRL1 ligand: 4.5; VLA-4 allo ag: inconclusive

What do the screens show for `Cc1cc(NC(=O)CSc2nnc(Cn3c(=O)sc4ccccc43)n2-c2ccccc2C)no1`?
Jurkat autofluor: 1; VLA-4 antagonist: 5.0; FPR ligand: 36.2*; FPRL1 ligand: 15.8; VLA-4 allo ag: -2.0

What do the screens show for `CCOC(=O)c1c(C)oc2c1c(C=NCC1CCCO1)c(O)c1ccccc12` (centres undefined)?
Jurkat autofluor: 1.74; VLA-4 antagonist: inconclusive; FPR ligand: -4.5; FPRL1 ligand: 4.1; VLA-4 allo ag: inconclusive

What do the screens show for `Cc1ccc(Nc2nc(C3CC3)cs2)cc1`?
Jurkat autofluor: 1.37; VLA-4 antagonist: inconclusive; FPR ligand: 33.7*; FPRL1 ligand: 8.0; VLA-4 allo ag: inconclusive

How did O=C(CSc1nnc(CNC(=O)c2cccs2)o1)Nc1cccc(C(F)(F)F)c1 do in these assays?
Jurkat autofluor: 1.03; VLA-4 antagonist: -4.3; FPR ligand: -11.0; FPRL1 ligand: -6.8; VLA-4 allo ag: -1.7

How did Cc1ccccc1-n1c(Cn2c(=O)sc3ccccc32)nnc1SCC(N)=O do in these assays?
Jurkat autofluor: 0.99; VLA-4 antagonist: -11.0; FPR ligand: 3.5; FPRL1 ligand: 6.3; VLA-4 allo ag: 4.3

Results for c1ccc2c(c1)nc(Nc1ccc3c(c1)OCO3)c1nnnn12 ?
Jurkat autofluor: 3.23*; VLA-4 antagonist: inconclusive; FPR ligand: -12.0; FPRL1 ligand: -10.3; VLA-4 allo ag: inconclusive

Results for N#CC1=C(N)OC2=C(CCC/C2=C/c2ccoc2)C1c1ccoc1 (centres undefined) ?
Jurkat autofluor: 2.47*; VLA-4 antagonist: 6.5; FPR ligand: 1.7; FPRL1 ligand: 3.7; VLA-4 allo ag: 1.3

How did Cc1cc2cc(CN3C(=O)c4ccccc4C3=O)ccc2n1C do in these assays?
Jurkat autofluor: 1.22; VLA-4 antagonist: -5.0; FPR ligand: 0.8; FPRL1 ligand: -1.3; VLA-4 allo ag: -2.0

How did c1ccc2c(c1)CCCN2c1nc2ccccc2n2cnnc12 do in these assays?
Jurkat autofluor: 2.64*; VLA-4 antagonist: inconclusive; FPR ligand: -5.8; FPRL1 ligand: -5.5; VLA-4 allo ag: inconclusive

What do the screens show for `CCN(CC)S(=O)(=O)c1ccc(Nc2nc3ccccc3n3nnnc23)cc1`?
Jurkat autofluor: 3.24*; VLA-4 antagonist: inconclusive; FPR ligand: -10.6; FPRL1 ligand: -1.8; VLA-4 allo ag: inconclusive

Results for CN(C)CCCN1C(=O)C(O)=C(C(=O)c2cc3ccccc3o2)C1c1ccccn1 (centres undefined) ?
FPR ligand: -4.5; FPRL1 ligand: -0.2

What do the screens show for `COc1ccc(C(=O)N[C@H]2COC(C)(C)O[C@H]2c2ccccc2)cc1`?
Jurkat autofluor: 1.05; VLA-4 antagonist: -36.0; FPR ligand: -4.6; FPRL1 ligand: 3.3; VLA-4 allo ag: -1.0

Results for CCc1cccc(NC(=O)CN(c2ccc(OC)cc2)S(=O)(=O)c2c(C)n[nH]c2C)c1 ?
Jurkat autofluor: 0.91; VLA-4 antagonist: 62.0*; FPR ligand: -1.5; FPRL1 ligand: 1.3; VLA-4 allo ag: -7.0

How did CCN(CC)c1ccc2c(c1)CCCN2 do in these assays?
Jurkat autofluor: 4.49*; VLA-4 antagonist: inconclusive; FPR ligand: -9.2; FPRL1 ligand: -23.0; VLA-4 allo ag: inconclusive

Results for COc1ccc(N(CC(=O)Nc2cccc(C)c2)S(=O)(=O)c2c(C)n[nH]c2C)cc1 ?
Jurkat autofluor: 0.98; VLA-4 antagonist: 23.0; FPR ligand: 2.3; FPRL1 ligand: -1.1; VLA-4 allo ag: -6.0

What do the screens show for `COCCCNC(=O)CCCn1c(=O)c2ccccc2n(CC(=O)Nc2c(C)cc(C)cc2C)c1=O`?
Jurkat autofluor: 1.15; VLA-4 antagonist: 2.0; FPR ligand: -9.0; FPRL1 ligand: 0.6; VLA-4 allo ag: -8.5

How did CCN(CC)S(=O)(=O)c1ccc(NC(=O)Cn2cnc3ccccc3c2=O)cc1 do in these assays?
Jurkat autofluor: 1; VLA-4 antagonist: -5.0; FPR ligand: 0.2; FPRL1 ligand: 1.1; VLA-4 allo ag: -3.0

Results for COc1ccc(-c2cc(C(F)(F)F)nc(N3CCN(Cc4ccccc4)CC3)n2)cc1OC ?
Jurkat autofluor: 1.11; VLA-4 antagonist: -3.0; FPR ligand: 7.7; FPRL1 ligand: 74.9*; VLA-4 allo ag: -4.0

Bioassay records from PubChem.
